The record followed here is PubChem BioAssay.

Assay [1] in a line: small molecules captured by biotinylated probe aFSTL3 – biochemical, small-molecule microarray, fluorescence 635/667, stem cell growth factor project, primary screen (AID 1064).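 Note: measures binding of the biotinylated anti-FSTL3 antibody to printed compounds.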 The following applies: higher = more signal.
Assay [2] in a line: binders from COS7 lysate, DM2A8 probe, primary screen, torsin A project, cell lysate, small-molecule microarray, fluorescence 635/667 (AID 1065). The following applies: higher = more signal, COS7 lysate expressing mutant human TOR1A.
Assay [3] can be described thus: small molecules captured by biotinylated probe aFGF2 – biochemical, small-molecule microarray, fluorescence 635/667, stem cell growth factor project, primary screen (AID 1067).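 Note: measures binding of biotinylated aFGF2 protein to printed compounds on slides; z-score merges feature fluorescence and signal-to-noise across triplicate slides.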 The note with it: higher = more signal.
Assay [4] is described as follows: small molecules captured by biotinylated probe aFGF10 – biochemical, small-molecule microarray, fluorescence 635/667, stem cell growth factor project, primary screen (AID 1071).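 Note: score merges 667 nm spot intensity and signal to noise from triplicate slides.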 The note with it: higher = more signal.
Assay [5] has as its target Neurogenic locus notch homolog protein 2 (Homo sapiens) (UniProt Q04721). The assay is described as follows: small molecules binding Notch2 protein – biochemical, small-molecule microarray, 635 nm fluorescence, stem cell growth factors, primary screen (AID 1073). The following applies: higher = more signal.
Assay [6] addresses Pro-neuregulin-1, membrane-bound isoform (Homo sapiens) (UniProt Q02297). Kind of assay: small molecules binding neuregulin-1 protein – biochemical, small-molecule microarray, fluorescence 635/667, psychiatric disease protein project, primary screen (AID 1075).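 Note: score combines 667 nm spot fluorescence with signal to noise.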 The following applies: NRG1 binding, 635 nm fluorescence, higher = more signal.
For assay [7], the system named is Neuregulin-1 EGF-like domain. Kind of assay: small molecules binding NRG1 EGF domain – biochemical, small-molecule microarray, 635 nm fluorescence, primary screen (AID 1081).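 Note: binding of the protein to compounds printed on small-molecule microarray slides.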 The note with it: higher = more signal.
The nature of assay [8]: FRG1 expression reporter modulators in myotubes – cell-based, C2C12 myotubes, firefly/Renilla luciferase, luminescence, FRG1 inhibition for FSHD, primary screen (AID 1084). The note with it: FRG1 promoter luciferase, higher = more signal, called active from +8 up or from −8 down.
Assay [9] is described as follows: small molecules captured by biotinylated probe aFST – biochemical, small-molecule microarray, fluorescence 635/667, stem cell growth factor project, primary screen (AID 1086).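 Note: score merges 667 nm fluorescence with signal-to-noise of each printed compound spot.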 The note with it: higher = more signal.
The nature of assay [10]: binders of probe aHhip on microarray, primary screen, stem cell growth factor project, biochemical, small-molecule microarray, fluorescence 635/667 (AID 1087).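 Note: score merges spot fluorescence at 667nm with spot signal to noise ratio.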 The following applies: higher = more signal.

Active and inactive are the calls of the source.

Sequence of Pro-neuregulin-1, membrane-bound isoform (Homo sapiens) (Q02297 whole entry, looked up, the tested form may be a part, canonical isoform): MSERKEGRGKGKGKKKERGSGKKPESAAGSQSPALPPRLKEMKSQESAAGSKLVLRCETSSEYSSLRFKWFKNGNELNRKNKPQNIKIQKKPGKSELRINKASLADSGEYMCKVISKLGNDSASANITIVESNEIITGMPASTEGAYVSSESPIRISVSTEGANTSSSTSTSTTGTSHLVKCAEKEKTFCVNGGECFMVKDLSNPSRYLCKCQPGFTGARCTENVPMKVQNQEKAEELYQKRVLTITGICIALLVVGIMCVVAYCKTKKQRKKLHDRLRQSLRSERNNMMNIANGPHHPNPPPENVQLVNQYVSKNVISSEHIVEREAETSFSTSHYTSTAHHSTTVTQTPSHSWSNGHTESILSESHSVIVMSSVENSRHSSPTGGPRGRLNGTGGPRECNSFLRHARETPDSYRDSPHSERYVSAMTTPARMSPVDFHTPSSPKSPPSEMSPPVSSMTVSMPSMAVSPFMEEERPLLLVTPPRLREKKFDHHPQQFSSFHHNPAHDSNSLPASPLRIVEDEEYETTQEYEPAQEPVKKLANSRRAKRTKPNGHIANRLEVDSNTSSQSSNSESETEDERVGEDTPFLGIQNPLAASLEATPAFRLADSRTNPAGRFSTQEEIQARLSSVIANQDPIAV
Sequence of Neurogenic locus notch homolog protein 2 (Homo sapiens) (Q04721 whole entry, looked up, canonical isoform): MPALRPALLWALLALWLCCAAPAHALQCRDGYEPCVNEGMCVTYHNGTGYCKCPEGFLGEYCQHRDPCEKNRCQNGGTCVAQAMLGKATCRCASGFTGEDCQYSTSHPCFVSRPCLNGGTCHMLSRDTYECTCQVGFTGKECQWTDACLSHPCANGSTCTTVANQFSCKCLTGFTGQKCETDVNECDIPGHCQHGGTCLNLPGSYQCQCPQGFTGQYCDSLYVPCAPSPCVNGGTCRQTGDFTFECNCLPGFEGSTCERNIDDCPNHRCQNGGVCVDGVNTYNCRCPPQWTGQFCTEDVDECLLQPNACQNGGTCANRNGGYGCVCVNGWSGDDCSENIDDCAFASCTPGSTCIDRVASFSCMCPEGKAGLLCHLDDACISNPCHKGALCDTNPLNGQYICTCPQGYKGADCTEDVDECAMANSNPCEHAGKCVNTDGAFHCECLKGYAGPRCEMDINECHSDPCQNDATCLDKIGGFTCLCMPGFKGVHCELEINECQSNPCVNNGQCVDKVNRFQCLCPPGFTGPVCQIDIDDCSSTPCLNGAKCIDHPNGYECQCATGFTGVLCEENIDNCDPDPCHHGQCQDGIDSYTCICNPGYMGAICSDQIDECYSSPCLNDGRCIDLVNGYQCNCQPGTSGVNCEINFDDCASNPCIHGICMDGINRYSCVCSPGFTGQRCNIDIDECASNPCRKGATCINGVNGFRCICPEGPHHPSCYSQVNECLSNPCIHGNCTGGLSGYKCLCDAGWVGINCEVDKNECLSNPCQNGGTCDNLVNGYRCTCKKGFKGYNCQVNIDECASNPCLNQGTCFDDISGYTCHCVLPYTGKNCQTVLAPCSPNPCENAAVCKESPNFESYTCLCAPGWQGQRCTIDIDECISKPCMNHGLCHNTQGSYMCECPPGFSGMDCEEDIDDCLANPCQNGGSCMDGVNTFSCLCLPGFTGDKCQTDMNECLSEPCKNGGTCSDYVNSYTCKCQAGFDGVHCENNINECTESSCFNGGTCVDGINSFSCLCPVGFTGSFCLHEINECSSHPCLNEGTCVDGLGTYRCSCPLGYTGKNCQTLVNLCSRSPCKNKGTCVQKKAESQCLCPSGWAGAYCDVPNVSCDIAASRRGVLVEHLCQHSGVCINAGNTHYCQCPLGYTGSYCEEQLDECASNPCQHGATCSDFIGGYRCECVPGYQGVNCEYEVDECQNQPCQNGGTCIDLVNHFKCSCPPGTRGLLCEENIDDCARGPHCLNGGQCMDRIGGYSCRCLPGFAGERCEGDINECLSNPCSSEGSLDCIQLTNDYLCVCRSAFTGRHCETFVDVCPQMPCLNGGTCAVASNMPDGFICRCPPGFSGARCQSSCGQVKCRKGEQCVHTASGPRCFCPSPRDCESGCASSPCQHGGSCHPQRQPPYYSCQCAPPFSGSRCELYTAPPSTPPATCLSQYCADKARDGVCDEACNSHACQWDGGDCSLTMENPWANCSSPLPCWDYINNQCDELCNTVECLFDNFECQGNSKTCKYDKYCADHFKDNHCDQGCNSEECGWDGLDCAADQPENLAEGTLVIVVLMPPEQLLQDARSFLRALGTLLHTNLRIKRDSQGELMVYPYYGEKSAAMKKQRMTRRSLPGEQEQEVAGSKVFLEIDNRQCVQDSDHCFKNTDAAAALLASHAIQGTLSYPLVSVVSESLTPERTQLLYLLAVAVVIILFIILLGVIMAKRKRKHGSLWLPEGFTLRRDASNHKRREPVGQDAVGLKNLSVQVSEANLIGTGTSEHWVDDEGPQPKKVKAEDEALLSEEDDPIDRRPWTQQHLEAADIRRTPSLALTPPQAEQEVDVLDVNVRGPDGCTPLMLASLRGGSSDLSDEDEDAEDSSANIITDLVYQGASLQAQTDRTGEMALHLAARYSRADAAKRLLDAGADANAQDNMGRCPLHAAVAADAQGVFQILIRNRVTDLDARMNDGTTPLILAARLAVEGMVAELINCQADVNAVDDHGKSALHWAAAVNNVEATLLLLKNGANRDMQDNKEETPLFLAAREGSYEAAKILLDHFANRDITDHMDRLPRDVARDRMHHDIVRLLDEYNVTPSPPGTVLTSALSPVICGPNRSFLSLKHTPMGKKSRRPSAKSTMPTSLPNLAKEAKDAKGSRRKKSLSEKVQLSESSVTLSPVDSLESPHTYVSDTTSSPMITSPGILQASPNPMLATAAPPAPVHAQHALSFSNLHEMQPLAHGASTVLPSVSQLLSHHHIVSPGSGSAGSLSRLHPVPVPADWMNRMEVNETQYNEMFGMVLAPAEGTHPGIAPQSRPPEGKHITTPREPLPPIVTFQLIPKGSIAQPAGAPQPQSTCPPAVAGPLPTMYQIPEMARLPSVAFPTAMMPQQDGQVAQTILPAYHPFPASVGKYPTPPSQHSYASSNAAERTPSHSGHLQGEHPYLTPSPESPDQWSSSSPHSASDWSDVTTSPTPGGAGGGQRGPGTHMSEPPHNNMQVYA

On to `CCOc1ccc(N2C(=O)/C(=C/C=C/c3ccccc3OC)S(=O)(=O)C2c2cccc([N+](=O)[O-])c2)cc1` (stereo not given), for which the composite z-score in assay [1] is -0.0317; in assay [2] it was 0.232; in [3] it was -0.0906; in assay [4], 0.281; in assay [5], 0.344; in assay [6], 0.903. The composite z-score in [7] was -0.142; in [9], 0.323; in assay [10], -0.515. The z-score in [8] is -1.75 (inactive).

Consider `CCc1cc2c(nc1CC)CCN(CCC(C)=NOC[C@@H](O)COCc1ccco1)C2`, for which the composite z-score in assay [1] is 0.394; in assay [2] it was 2.81; in [3], -0.105; in assay [4] it was 0.0103; in assay [5], 0.95; in assay [6], -0.38. Further, the composite z-score in assay [7] amounted to 1.36; in assay [9], 2.06; in [10], 0.382. For the same molecule, the z-score in [8] is 1.16 (inactive).

For the molecule `CC(C)NC(=O)[C@@H]1c2ccccc2C(=O)N(CC23CC4CC(CC(C4)C2)C3)[C@H]1c1ccc(CO)cc1`, the composite z-score in assay [1] was -0.438; in assay [2], -0.0125; in assay [3] it was -0.0277; in assay [4], 0.0767; in assay [5], 1.38; in assay [6] it was 0.93. Besides, the results for the composite z-score in [7], in [9] and in assay [10] were 1.27, 0.839 and -0.434, respectively. Also, in assay [8], the z-score was -3.34 (inactive).

`CO[C@H]1COC(=O)[C@H](C)COC(=O)CC=C[C@@H](C)[C@H](OC)COC(=O)CC=C[C@@H]1C`: the composite z-score is -0.654 in assay [1]; 0.682 in assay [2]; -0.226 in assay [3]; -0.0247 in assay [4]; -0.217 in assay [5]; -0.481 in assay [6]. Moreover, the composite z-score in assay [7] is -0.311; in [9], -0.08; in assay [10], 0.0854. Further, the z-score in [8] was 0.847 (inactive).

Turning to `CO[C@H]1COC(=O)[C@@H]2CCCN2C(=O)[C@@H](C)COC(=O)CC=C[C@@H]1C`, the composite z-score in assay [1] is -0.553; in assay [2], 1.69; in assay [3], -0.118; in assay [4], 0.624; in assay [5] it was 0.0761; in [6], -0.446. The results for the composite z-score in assay [7], in assay [9] and in assay [10] were 0.997, 0.107 and -0.249, respectively. In addition, the z-score in assay [8] is 0.36 (inactive).

On to `COCC(=C=CC[C@@H](O)c1ccccc1OCCO)CCO`, for which the composite z-score in assay [1] was -0.181; in assay [2], 0.44; in assay [3], 0.0201; in [4] it was 0.492; in assay [5], 0.375; in [6] it was 0.19. Moreover, the values for the composite z-score in assay [7], in [9] and in assay [10] were 1.27, 0.175 and -0.0618, respectively. Also, the z-score in assay [8] is 0.0373 (inactive).

`COC(=O)[C@H](C)NC(=O)CCC1CC(OC(=O)NCc2ccc3c(c2)OCO3)CC2(CCCC(COC(=O)NCCOc3ccccc3)O2)O1` (stereo not given in full): the composite z-score was -0.426 in assay [1]; 0.898 in assay [2]; -0.122 in [3]; 0.325 in assay [4]; 1.06 in assay [5]; 0.689 in [6]. In addition, the composite z-score is 1.04 in [7], 0.91 in assay [9] and -0.479 in [10]. For the same molecule, the z-score in assay [8] was -0.503 (inactive).

Consider `COCCOC(=O)N1C(=O)[C@@]2(c3ccccc31)[C@H](C(N)=O)[C@H]1C(=O)O[C@H](c3ccccc3)[C@H](c3ccccc3)N1[C@@H]2c1ccccc1OCCO`, for which the composite z-score is 0.0407 in assay [1]; 1.67 in assay [2]; 0.147 in assay [3]; 0.937 in assay [4]; 0.899 in [5]; 1.42 in [6]. Also, the composite z-score in [7] was found to be 1.11; in [9], 0.521; in assay [10], 0.234. The z-score in [8] is -0.732 (inactive).

Take `CO[C@@H]1COC(=O)CCC[C@@H](C)[C@H](OC)COC(=O)[C@H](Cc2ccccc2)NC(=O)CC=C[C@H]1C`: the composite z-score was -0.0731 in [1]; 1.42 in [2]; -0.186 in assay [3]; -0.904 in assay [4]; -1.13 in assay [5]; -0.87 in assay [6]. For the same molecule, the values for the composite z-score in [7], in [9] and in [10] were -1.25, -0.104 and -0.134, respectively. Also, the z-score in assay [8] was 0.0446 (inactive).

Take `C=CC[C@]1(C(=O)NCc2ccccc2)N=C(c2ccc(OCCCO)cc2)O[C@H]1c1ccccc1`: the composite z-score is 0.674 in assay [1]; 1.1 in [2]; -0.0131 in assay [3]; -0.439 in [4]; 0.007 in [5]; 1.51 in [6]. Besides, the composite z-score in assay [7] was 1.26; in assay [9], 0.991; in [10], -0.0645. Moreover, in [8], the z-score was -0.97 (inactive).

For `C[C@@H](c1ccccc1)N1C(=O)[C@H]2[C@H]3[C@H](O)C=CC(=O)[C@@H]3CC[C@H]2C1=O`, the composite z-score in assay [1] is -0.663; in [2] it was 0.0994; in assay [3], -0.218; in assay [4], 0.277; in assay [5] it was 0.348; in assay [6] it was 0.185. For the same molecule, the composite z-score was 0.609 in [7], 0.123 in assay [9] and -0.0738 in assay [10]. For the same molecule, in assay [8], the z-score is -0.608 (inactive).

`CCc1cc2c(nc1CC)CCN(CCC(C)=NO[C@@H](C)c1cc(-c3c(C)cc(C)cc3C)no1)C2`: the composite z-score was -0.291 in assay [1]; 0.0396 in assay [2]; -0.126 in [3]; -0.298 in assay [4]; -0.89 in assay [5]; 0.191 in [6]. In addition, the results for the composite z-score in [7], in assay [9] and in assay [10] were -0.0858, -0.119 and 0.0187, respectively. In addition, the z-score in assay [8] was -1.01 (inactive).

As to `c1ccc(C2NCCc3c2[nH]c2ccccc32)cc1` (stereo not given), the composite z-score in assay [1] was 0.136; in assay [2], 0.548; in [3] it was 0.0183; in assay [4], 0.0913; in [5] it was -0.443; in assay [6], 0.464. The composite z-score in assay [7] was 0.233; in assay [9], -0.16; in assay [10], -0.128. Also, the z-score in assay [8] was -0.151 (inactive).

Consider `CCOC(=O)CCN1C(=O)[C@H]2[C@H]3[C@H](O)[C@H](O)CC(=O)[C@H]3CC[C@H]2C1=O`, for which the composite z-score in assay [1] was -0.554; in assay [2], 0.418; in assay [3], -0.128; in [4], 0.389; in [5], 0.709; in assay [6] it was 0.217. Moreover, the figures for the composite z-score in assay [7], in assay [9] and in assay [10] were 0.518, 0.372 and -0.132, respectively. Besides, the z-score in assay [8] was 0.639 (inactive).

`CC(C)CN1CCc2nc(-c3ccccc3)c3c(c2CC1)CO[C@@H](C)C3`: the composite z-score in assay [1] was 0.0816; in assay [2], 0.252; in assay [3], -0.0594; in [4] it was 0.309; in [5] it was 0.834; in assay [6], -0.117. The composite z-score in [7] stood at 0.132; in assay [9], 0.594; in assay [10] it was 0.394. Further, the z-score in assay [8] was -0.867 (inactive).

On to `C=CC[C@@H]1C=C[C@H](ON=C[C@@H](OC)[C@H](C)C=CCC(=O)OC)[C@@H](CO)O1`, for which the composite z-score in [1] was -0.147; in assay [2] it was 0.827; in assay [3] it was -0.0493; in assay [4] it was 0.223; in assay [5], -0.203; in [6], 0.161. In addition, the composite z-score in assay [7] is 0.528; in [9], 0.0886; in assay [10] it was -0.0346. For the same molecule, the z-score in assay [8] is 0.813 (inactive).

`COC(=O)[C@H](C)NC(=O)CCC1CC(OC(=O)NCc2cccc3ccccc23)CC2(CCCC(COC(=O)NCC3CCCCC3)O2)O1` (stereo not given in full): the composite z-score in assay [1] was -0.641; in assay [2], 0.585; in assay [3], -0.0775; in assay [4] it was 0.406; in assay [5] it was 1.34; in [6] it was 1.06. The results for the composite z-score in assay [7], in assay [9] and in assay [10] were 1.16, 0.715 and 0.21, respectively. For the same molecule, in assay [8], the z-score is 0.619 (inactive).
